Molecules are shown by their SMILES. Out of some 310,000 compounds screened, about 14,000 (4.5%) showed an effect of 50% or more. The effect is printed as a negative number. The list comes from a sample in which strong results are over-represented; it also holds similar structures and randomly drawn compounds.
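Note: peak tail current of the secondary pulse compared with the same well before compound.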

In the test the target is human ether-à-go-go-related gene (hERG) potassium channel (human, UniProt Q12809). The test can be described thus: primary screen, population patch clamp on CHO cells stably expressing hERG; higher = less effect of the substance.
Chain of human ether-à-go-go-related gene (hERG) potassium channel (Q12809 whole entry, looked up): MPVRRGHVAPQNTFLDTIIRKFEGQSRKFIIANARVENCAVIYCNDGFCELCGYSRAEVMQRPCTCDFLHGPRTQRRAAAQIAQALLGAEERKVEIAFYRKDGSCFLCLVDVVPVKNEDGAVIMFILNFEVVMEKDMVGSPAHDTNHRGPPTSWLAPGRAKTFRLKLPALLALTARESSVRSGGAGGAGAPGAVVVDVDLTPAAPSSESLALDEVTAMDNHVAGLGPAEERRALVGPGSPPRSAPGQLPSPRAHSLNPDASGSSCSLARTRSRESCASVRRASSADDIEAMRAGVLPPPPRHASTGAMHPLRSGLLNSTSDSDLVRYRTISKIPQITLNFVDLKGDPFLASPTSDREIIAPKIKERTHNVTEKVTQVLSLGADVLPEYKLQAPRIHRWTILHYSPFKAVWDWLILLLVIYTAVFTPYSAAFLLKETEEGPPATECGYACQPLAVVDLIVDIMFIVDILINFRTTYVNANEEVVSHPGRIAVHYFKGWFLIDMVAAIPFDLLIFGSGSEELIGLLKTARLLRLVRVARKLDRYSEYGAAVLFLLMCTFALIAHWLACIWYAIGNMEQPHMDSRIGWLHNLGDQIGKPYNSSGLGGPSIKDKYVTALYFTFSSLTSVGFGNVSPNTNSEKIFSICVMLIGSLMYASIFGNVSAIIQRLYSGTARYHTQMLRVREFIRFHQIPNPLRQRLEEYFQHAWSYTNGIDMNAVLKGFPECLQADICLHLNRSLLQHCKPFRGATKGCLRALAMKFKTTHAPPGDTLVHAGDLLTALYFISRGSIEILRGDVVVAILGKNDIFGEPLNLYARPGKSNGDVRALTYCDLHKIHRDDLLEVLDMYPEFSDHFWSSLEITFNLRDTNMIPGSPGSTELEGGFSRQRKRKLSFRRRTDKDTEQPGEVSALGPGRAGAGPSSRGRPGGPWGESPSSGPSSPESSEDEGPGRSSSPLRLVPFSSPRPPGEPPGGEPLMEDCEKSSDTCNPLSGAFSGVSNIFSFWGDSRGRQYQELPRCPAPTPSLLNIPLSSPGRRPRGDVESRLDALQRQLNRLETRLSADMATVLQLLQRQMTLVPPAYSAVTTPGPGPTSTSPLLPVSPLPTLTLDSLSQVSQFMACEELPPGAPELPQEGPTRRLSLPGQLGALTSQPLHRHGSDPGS
As to `O=C(c1cc(F)ccc1F)C1CCCN(CCCc2ccccc2)C1` (stereo not drawn), the “hERG current change (%, negative = inhibition) at 10uM” value is listed as -73.2%. Turning to `CC1(C)Cc2c(cnn2-c2cccc(F)c2)C(NC(=O)CCc2cnccn2)C1` (stereo not drawn), the “hERG current change (%, negative = inhibition) at 10uM” value is listed as -28.4%. Then `O=C(Nc1nc2ccccc2[nH]1)c1ccc(F)c(S(=O)(=O)N2CCOCC2)c1`, with -50.3%; and `Cc1ccc(C(=O)N/C(=C\c2cccs2)C(=O)NCc2ccncc2)cc1`, with -52.9%. Regarding `CCc1ccccc1NC(=O)CN1CCN(C(=O)c2cccc(-n3cnnn3)c2)CC1`, the “hERG current change (%, negative = inhibition) at 10uM” value is given as -65%.

As to `O=C(NC1CC1)C1=C[C@H](c2ccccc2)C[C@H](OCc2ccc(CO)cc2)O1`, the “hERG current change (%, negative = inhibition) at 10uM” value is given as -19.9%. As for `COc1ccc(OC)c(NC(=O)Nc2cc(C(=O)O)ccc2C)c1`, the “hERG current change (%, negative = inhibition) at 10uM” value was 13.1%. As to `COc1ccc(C2Nc3ccccc3C(=O)N2NS(=O)(=O)c2ccc(C)cc2)c(OC)c1` (stereo not drawn), the “hERG current change (%, negative = inhibition) at 10uM” value is recorded as 3.22%. Consider `OC1(c2ccc(Br)cc2)CN(c2ccccc2)C2=[N+]1CCS2.[Br-]` (stereo not drawn), for which the “hERG current change (%, negative = inhibition) at 10uM” value was -19.5%. For the molecule `COc1ccc(O)c(CN2CCCC(C(=O)c3ccccc3SC)C2)c1` (stereo not drawn), the “hERG current change (%, negative = inhibition) at 10uM” value is -30.9%.

As to `C1CCC(OCCN2CCN(CCOC3CCCCC3)CC2)CC1`, the “hERG current change (%, negative = inhibition) at 10uM” value is reported as -37.1%. Then `N/C(=N\OC(=O)c1cccc(Br)c1)c1ccc([N+](=O)[O-])cc1`, with 17.7%; and `COC(=O)c1cccc(S(=O)(=O)N2CCC(C)CC2)c1`, with -4.23%. Turning to `Cc1ccc2c(c1)nnn2C1CCN(C(=O)NCc2ccccc2)CC1`, the “hERG current change (%, negative = inhibition) at 10uM” value is -76.7%. As for `COc1ccc(C)cc1NC(=O)COCC(=O)O`, the “hERG current change (%, negative = inhibition) at 10uM” value is listed as -8.48%. `CCN(CC)c1ccc2c(c1)oc(=O)c1c(Cl)cc(=O)oc12`: the “hERG current change (%, negative = inhibition) at 10uM” value was 14.8%. As for `COc1cccc(C(=O)NNS(=O)(=O)c2ccc(F)cc2)c1`, the “hERG current change (%, negative = inhibition) at 10uM” value is recorded as 9.31%. Take `Cc1cccc(Nc2ccc([N+](=O)[O-])cn2)c1`: the “hERG current change (%, negative = inhibition) at 10uM” value is 10.9%. Turning to `COc1ccccc1NC(=O)COC(=O)C1CCN(/C=C/C(=O)C(F)(F)F)CC1`, the “hERG current change (%, negative = inhibition) at 10uM” value is listed as -49.6%. As to `COc1ccc(C)cc1NC(=O)C(NCC1CCCO1)c1ccccc1` (stereo not drawn), the “hERG current change (%, negative = inhibition) at 10uM” value is listed as -51.4%. Take `Cc1sc2ncnc(N/N=C/c3cccc(O)c3)c2c1C`: the “hERG current change (%, negative = inhibition) at 10uM” value was -61.9%. Then `CCn1c(=N)n(CCOc2ccc(OC)cc2)c2ccccc21`, with -55.1%; and `COc1ccc(Cl)cc1NC(=O)NCC1CCN(Cc2cc(C)ccc2C)CC1`, with -67.7%. For the molecule `CCC(CC)c1nnc(NC(=O)CCc2ccc(OC)cc2)s1`, the “hERG current change (%, negative = inhibition) at 10uM” value is 13.1%. In the case of `CC(C)c1ccc(OCc2cccc(C(=O)N/N=C/c3cccnc3)c2)cc1`, the “hERG current change (%, negative = inhibition) at 10uM” value is given as -5.29%.

As to `CC1CCN(S(=O)(=O)c2cc(F)ccc2CN2C(=O)c3cccnc3C2=O)CC1`, the “hERG current change (%, negative = inhibition) at 10uM” value is -60.4%.

Turning to `CN(C)S(=O)(=O)c1ccc(S(=O)(=O)N2CCN(CCC#N)CC2)cc1`, the “hERG current change (%, negative = inhibition) at 10uM” value is listed as -1.43%. On to `CCC(=NCCc1c(C)[nH]c2ccccc12)C1=C(O)CC(c2ccccc2)CC1=O` (stereo not drawn), for which the “hERG current change (%, negative = inhibition) at 10uM” value was 6.02%. In the case of `CCOc1cc2c(cc1OC)C(NC(=O)C(F)(F)F)CC2=O` (stereo not drawn), the “hERG current change (%, negative = inhibition) at 10uM” value is listed as -0.243%.

For `O=C(c1ccc(S(=O)(=O)NCc2ccco2)cc1)N1CCN(Cc2ccccc2)CC1`, the “hERG current change (%, negative = inhibition) at 10uM” value was found to be 2.86%. With `O=C(CCN1CCN(c2ccccc2)CC1)Nc1cccc(Br)c1`, the “hERG current change (%, negative = inhibition) at 10uM” value is recorded as -61.4%.

For `CC1CCCC(C)N1CCCNC(=O)C(=O)Nc1ccc2nc3n(c(=O)c2c1)CCCCC3` (stereo not drawn), the “hERG current change (%, negative = inhibition) at 10uM” value is given as 16.8%. Turning to `Cc1cc(NC(=O)C23CCC(C)(C(=O)O2)C3(C)C)no1` (stereo not drawn), the “hERG current change (%, negative = inhibition) at 10uM” value was 12%. Then `COc1ccc([N+](=O)[O-])cc1N(CC(=O)O)S(C)(=O)=O`, with 13.7%; and `CC1CCCCC1NC(=O)CCS(=O)(=O)c1cc2c(cc1Cl)NC(=O)CO2` (stereo not drawn), with -30.5%; and `Cc1c(NC(=O)c2ccc([N+](=O)[O-])o2)cccc1-c1nc2ncccc2o1`, with -11.8%. `Cc1ccccc1/C=C/C(=O)NCC(=O)N1CCC(N(C)C2CCCCC2C)CC1` (stereo not drawn): the “hERG current change (%, negative = inhibition) at 10uM” value is reported as -72.1%.

Consider `CC(=O)c1cccc(NC(=O)CCN2C(=O)C3CC=CCC3C2=O)c1` (stereo not drawn), for which the “hERG current change (%, negative = inhibition) at 10uM” value is 5.49%. With `CC1CCC2(CC1)NC(=O)N(CC(=O)N(Cc1ccccc1)C(C)(C)C)C2=O` (stereo not drawn), the “hERG current change (%, negative = inhibition) at 10uM” value is given as 10.6%. Regarding `O=C(Nc1cccnc1)c1c(O)c2c(n(Cc3ccccc3)c1=O)CCCC2`, the “hERG current change (%, negative = inhibition) at 10uM” value is recorded as 2.61%. Turning to `Cc1sc2ncn(CC(=O)NCCCN3CC(C)CC(C)C3)c(=O)c2c1S(=O)(=O)N1CC(C)CC(C)C1` (stereo not drawn), the “hERG current change (%, negative = inhibition) at 10uM” value is reported as -32.1%. On to `O=S(=O)(/N=C(/Nc1cccc2ccccc12)c1ccc(F)cc1)c1ccccc1`, for which the “hERG current change (%, negative = inhibition) at 10uM” value was -42.8%. Consider `COc1cccc(CNC(=O)C2CCN(S(=O)(=O)c3ccccc3)CC2)c1`, for which the “hERG current change (%, negative = inhibition) at 10uM” value is recorded as -36%.

Consider `Cc1nc(NCCc2ccc(S(N)(=O)=O)cc2)c2c(C)c(C)sc2n1`, for which the “hERG current change (%, negative = inhibition) at 10uM” value came to 4.01%. On to `COc1ccc(CN2CCC(Cc3ccccc3)CC2)c(C)c1C`, for which the “hERG current change (%, negative = inhibition) at 10uM” value is on record as -23%. As for `Cl.c1cc(Nc2ncnc3sc4c(c23)CCC4)ccn1`, the “hERG current change (%, negative = inhibition) at 10uM” value was found to be 19.3%.

For `O=C(Nc1ccc(S(=O)(=O)Nc2ncccn2)cc1)c1ccccc1NS(=O)(=O)c1ccc(F)cc1`, the “hERG current change (%, negative = inhibition) at 10uM” value was 9.91%. `CC(=O)N/C(=C/c1ccc2c(c1)OCO2)C(=O)NCCCO`: the “hERG current change (%, negative = inhibition) at 10uM” value is given as 23.3%. Turning to `COC(=O)c1sccc1-c1ccc(C(N)=O)o1`, the “hERG current change (%, negative = inhibition) at 10uM” value worked out at 7.97%. For `CCOC(=O)C1=C(c2ccccc2)Nc2ncnn2C1c1ccccn1` (stereo not drawn), the “hERG current change (%, negative = inhibition) at 10uM” value is 13.6%. With `Cc1ccc(S(=O)(=O)NCCS(=O)(=O)N2CCN(c3ccccc3)CC2)cc1`, the “hERG current change (%, negative = inhibition) at 10uM” value is listed as -1.5%.

Take `O=C(Nc1ncnc2sc3c(c12)CCCC3)c1ccncc1`: the “hERG current change (%, negative = inhibition) at 10uM” value is recorded as -14.2%.

For the molecule `O=C1C2C3C=CC(C4CC34)C2C(=O)N1Cc1ccco1` (stereo not drawn), the “hERG current change (%, negative = inhibition) at 10uM” value is 4.37%. On to `Cc1cc2occ(CC(=O)N(C)CC(=O)Nc3ccc(F)cc3)c2cc1C`, for which the “hERG current change (%, negative = inhibition) at 10uM” value is recorded as -9.51%.

The values are drawn from paper PMC4336329 (PLoS ONE, 2015).
